This passage reports AC50 and outcome results from PubChem BioAssay (EPA / NIEHS).

Results filed as inconclusive are left out. Some compounds were tested as several samples or in several runs, with calls that do not always agree. Active and inactive are the calls of the source. Rule for the calls, unless noted: active = hit-call score of the fitted dose curve at least 0.9, where 1 is the maximum; inactive = score below 0.9.

Test [1] can be described thus: ATG_PXRE_CIS: Attagene CIS-FACTORIAL HepG2 Assay for human Pregnane X Receptor Element (PXRE) (AID 2282957). The following applies: HepG2 Attagene CIS-FACTORIAL PXRE reporter, mRNA; actives raise or lower the signal. A digest of the protocol:
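HepG2 cells transiently transfected with cis-regulated multiple reporter transcription units; endogenous factor activity measured as reporter mRNA 24 h after dosing. RT-PCR, fluorescent primer extension, HpaI digestion, capillary electrophoresis; bidirectional fit versus DMSO baseline.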

Test [2] is described as follows: ATG_PPRE_CIS: Attagene CIS-FACTORIAL HepG2 Assay for human Peroxisome Proliferator-activated Response Element (PPRE) (AID 2282958). The following applies: HepG2 PPRE cis-element reporter, Attagene transcription factor profiling; actives raise or lower the signal. A digest of the protocol: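 HepG2, transient MRTU transfection (cis promoter elements, endogenous TFs). 24 h dosing. RNA → oligo(dT) RT → PCR → 6-FAM primer extension → HpaI digest → CE. Bidirectional fit vs DMSO.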

A short description of test [3]: ATG_RORE_CIS: Attagene CIS-FACTORIAL HepG2 Assay for human RAR-related Orphan Receptor Element (RORE) (AID 2282959). The following applies: HepG2 Attagene cis-factorial RORE reporter, mRNA; actives raise or lower the signal. A digest of the protocol:
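Transient MRTU transfection of human HepG2 liver cells (FuGene 6); 24 h compound exposure; TriZol RNA, oligo(dT) RT, PCR, FAM labeling, HpaI cut, CE fragment analysis. DMSO = negative control/baseline.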

Test [4] can be described thus: ATG_Sox_CIS: Attagene CIS-FACTORIAL HepG2 Assay for human SRY-box transcription factor (SOX) (AID 2282960). The following applies: HepG2 Attagene cis-factorial SOX reporter, mRNA; actives raise or lower the signal. The essentials: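 Endogenous factor activity in human liver HepG2 cells carrying transfected cis-regulated reporter units. RNA taken 24 h post-dose, reverse-transcribed, PCR-amplified and sized by capillary electrophoresis. Gain or loss of signal fitted relative to DMSO.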

Test [5] deals with Transcription factor Sp1 (Homo sapiens) (UniProt P08047). Briefly: ATG_Sp1_CIS: Attagene CIS-FACTORIAL HepG2 Assay for human Specificity Protein 1 (Sp1) (AID 2282961). The following applies: HepG2 Sp1 cis-reporter transcription, actives raise or lower the signal. A digest of the protocol:
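Transient MRTU-transfected HepG2, 24 h compound exposure. Total RNA → oligo(dT) RT → PCR of reporter → 6-FAM primer extension → HpaI digest → CE. Endpoint fitted both directions vs DMSO.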

Test [6] in a line: ATG_SREBP_CIS: Attagene CIS-FACTORIAL HepG2 Assay for human Sterol Regulatory Element Binding (SREBP) (AID 2282962). The following applies: HepG2 Attagene cis-factorial SREBP reporter, mRNA; actives raise or lower the signal. A digest of the protocol:
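Transfected HepG2 (cis-regulated reporter library, endogenous TFs) → compound 24 h → total RNA → oligo(dT) RT → reporter-specific PCR → FAM primer extension, HpaI cut → CE fluorescence. Fit bidirectional vs DMSO.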

Test [7] deals with Signal transducer and activator of transcription 3 (Homo sapiens) (UniProt P40763). Briefly: ATG_STAT3_CIS: Attagene CIS-FACTORIAL HepG2 Assay for human Signal Transducer and Activator of Transcription 3 (STAT3) (AID 2282963). The following applies: HepG2, Attagene cis-factorial STAT3 reporter transcription; actives raise or lower the signal. The essentials:
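HepG2 cells transiently transfected with multiple cis-element-driven reporter units report endogenous transcription factor activity. After 24 h compound exposure, reporter mRNA is measured by RT-PCR, 6-FAM labelling, HpaI digestion and capillary electrophoresis. Fitted bidirectionally versus DMSO.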

A short description of test [8]: ATG_TA_CIS: Attagene CIS-FACTORIAL HepG2 Assay for human TA Basal Promoter (AID 2282964). The following applies: HepG2 Attagene CIS-factorial TA basal promoter reporter; actives raise or lower the signal. The essentials: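 Read-out: fluorescent reporter-transcript fragments resolved by capillary electrophoresis after RT-PCR and HpaI digestion. Source: HepG2 cells carrying transiently transfected multi-reporter cis constructs, treated 24 h. Endpoint fitted bidirectionally relative to DMSO.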

The nature of test [9]: ATG_TCF_b_cat_CIS: Attagene CIS-FACTORIAL HepG2 Assay for human T-Cell-Factor with beta-catenin (TCF/b-cat) (AID 2282965). The following applies: HepG2 TCF/beta-catenin cis-reporter transcription, actives raise or lower the signal. The essentials: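 HepG2, transient MRTU transfection, cis-element-driven reporters (endogenous TFs). 24 h compound exposure. Readout: reporter mRNA by RT-PCR + 6-FAM primer extension, HpaI digest, capillary electrophoresis. Gain/loss fit vs DMSO baseline.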

Test [10] in a line: ATG_TAL_CIS: Attagene CIS-FACTORIAL HepG2 Assay for human TAL Basal Promoter (AID 2282966).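 Note: background control endpoint measuring basal TAL promoter reporter mRNA not a specific factor.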 The following applies: HepG2 Attagene cis-factorial TAL promoter reporter; actives raise or lower the signal. The essentials:
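HepG2 cells were transiently transfected with promoter-driven multiplexed reporter units and dosed for 24 h. Reporter mRNA was measured by RT-PCR with capillary electrophoresis fluorescence; bidirectional fits used DMSO as baseline, serving as a background control.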

The nature of test [11]: ATG_TGFb_CIS: Attagene CIS-FACTORIAL HepG2 Assay for human Transforming Growth Factor (TGF) (AID 2282967). The following applies: HepG2 Attagene CIS TGFb reporter, mRNA transcription; actives raise or lower the signal. A digest of the protocol:
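Transient MRTU transfection of HepG2 (FuGene 6). Dose 24 h. TriZol RNA, oligo(dT) RT, PCR, 6-FAM primer extension, HpaI cut, CE. Bidirectional fit, DMSO = baseline.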

Test [12] is described as follows: ATG_VDRE_CIS: Attagene CIS-FACTORIAL HepG2 Assay for human Vitamin D Receptor Element (VDRE) (AID 2282968). The following applies: HepG2 VDRE cis-reporter transcription, actives raise or lower the signal. The essentials:
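Transiently transfected HepG2 cells carrying cis-regulated reporter transcription units were exposed for 24 h. Reporter mRNA was measured by RT-PCR with fluorescent labelling and capillary electrophoresis, and fitted in both directions against DMSO.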

For test [13], the target named is X-box-binding protein 1 (Homo sapiens) (UniProt P17861). As to the kind of experiment: ATG_Xbp1_CIS: Attagene CIS-FACTORIAL HepG2 Assay for human X-box Binding Protein 1 (XBP1) (AID 2282972). The following applies: HepG2 XBP1 cis-element reporter, Attagene multiplex; actives raise or lower the signal. A digest of the protocol: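 HepG2, transient MRTU transfection (cis-promoter driven), 24 h compound exposure. Total RNA → oligo(dT) RT → PCR → 6-FAM labeling → HpaI cut → CE. Bidirectional fit vs DMSO.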

A short description of test [14]: ATG_M_19_TRANS: Attagene TRANS-FACTORIAL HepG2 Assay for M19 Transcription Factor (Internal Marker) (AID 2282974; active = hit-call score of the fitted dose curve at least 0.9, where 1 is the maximum). The following applies: HepG2 Attagene TRANS-FACTORIAL M19 internal marker reporter. A digest of the protocol:
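Fluorescence of 6-FAM-labelled reporter cDNA fragments, separated by capillary electrophoresis, served as the readout. These derived from HepG2 cells carrying transfected GAL4-UAS reporter units after 24 h dosing, with DMSO as negative control.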

Test [15] addresses Glucocorticoid receptor (Homo sapiens) (UniProt P04150). Briefly: ATG_GR_TRANS: Attagene TRANS-FACTORIAL HepG2 Assay for human Glucocorticoid Receptor (GR) (AID 2282978; active = hit-call score of the fitted dose curve at least 0.9, where 1 is the maximum;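 note: activators score as hits since higher reporter transcript over DMSO is fitted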). The following applies: HepG2 Attagene TRANS GR reporter, mRNA transcription. The essentials:
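Fluorescent capillary-electrophoresis quantitation of reporter mRNA is the readout, taken 24 h after dosing human HepG2 cells carrying transiently transfected GAL4-UAS reporter units activated by chimeric NR-GAL4 fusions; activity scored as induction over DMSO.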

The target in test [16] is Nuclear receptor subfamily 1 group I member 3 (Homo sapiens) (UniProt Q14994). As to the kind of experiment: ATG_CAR_TRANS: Attagene TRANS-FACTORIAL HepG2 Assay for human Constitutive Androstane Receptor (CAR) (AID 2282969; active = hit-call score of the fitted dose curve at least 0.9, where 1 is the maximum;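 note: activators raise reporter mRNA above DMSO so AC50 marks induction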). The following applies: HepG2 Attagene TRANS-FACTORIAL CAR reporter. The essentials:
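HepG2 cells transiently transfected with GAL4-UAS reporter units; TRANS format reads activity of exogenous chimeric NR-Gal4 protein. After 24 h dosing, reporter mRNA quantified by RT-PCR, 6-FAM labelling and capillary electrophoresis; gain of signal fitted against DMSO.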

The target in test [17] is Estrogen receptor (Homo sapiens) (UniProt P03372). As to the kind of experiment: ATG_ERa_TRANS: Attagene TRANS-FACTORIAL HepG2 Assay for human Estrogen Receptor alpha (ERa) (AID 2282970; active = hit-call score of the fitted dose curve at least 0.9, where 1 is the maximum). The following applies: HepG2 Attagene TRANS ERa GAL4 reporter, mRNA. The essentials: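 HepG2 cells transiently transfected with multiplexed GAL4-UAS reporter units; ERa activity read via exogenous chimeric NR-Gal4 protein. After 24 hour compound exposure, reporter mRNA measured by RT-PCR with 6-FAM labelling and capillary electrophoresis; gain-of-signal fitted relative to DMSO.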

Test [18] deals with Estrogen-related receptor gamma (Homo sapiens) (UniProt P62508). As to the kind of experiment: ATG_ERRg_TRANS: Attagene TRANS-FACTORIAL HepG2 Assay for human Estrogen-Related Receptor gamma (ERRg) (AID 2282977; active = hit-call score of the fitted dose curve at least 0.9, where 1 is the maximum;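 note: hits increase reporter signal over DMSO so potencies reflect activators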). The following applies: HepG2 Attagene TRANS reporter, ERRg transactivation. A digest of the protocol:
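Transfect HepG2 with multiple GAL4-UAS reporter transcription units; dose chemicals 24 h; isolate RNA, reverse-transcribe with oligo(dT), PCR-amplify, label with 6-FAM, digest with HpaI; size fragments by capillary electrophoresis. DMSO serves as negative control.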

Test [19] is described as follows: ATG_GAL4_TRANS: Attagene TRANS-FACTORIAL HepG2 Assay for GAL4 (Internal Marker) (AID 2282976; active = hit-call score of the fitted dose curve at least 0.9, where 1 is the maximum). The following applies: HepG2 Attagene TRANS GAL4 internal marker reporter. The essentials: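 HepG2 cells transiently transfected with multiplexed GAL4-UAS reporter constructs were dosed for 24 h. Reporter mRNA was measured by RT-PCR, 6-FAM primer extension, HpaI digestion and capillary electrophoresis, and gain of signal was fitted relative to DMSO.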

Transcription factor Sp1 (Homo sapiens), sequence (P08047 whole entry, looked up): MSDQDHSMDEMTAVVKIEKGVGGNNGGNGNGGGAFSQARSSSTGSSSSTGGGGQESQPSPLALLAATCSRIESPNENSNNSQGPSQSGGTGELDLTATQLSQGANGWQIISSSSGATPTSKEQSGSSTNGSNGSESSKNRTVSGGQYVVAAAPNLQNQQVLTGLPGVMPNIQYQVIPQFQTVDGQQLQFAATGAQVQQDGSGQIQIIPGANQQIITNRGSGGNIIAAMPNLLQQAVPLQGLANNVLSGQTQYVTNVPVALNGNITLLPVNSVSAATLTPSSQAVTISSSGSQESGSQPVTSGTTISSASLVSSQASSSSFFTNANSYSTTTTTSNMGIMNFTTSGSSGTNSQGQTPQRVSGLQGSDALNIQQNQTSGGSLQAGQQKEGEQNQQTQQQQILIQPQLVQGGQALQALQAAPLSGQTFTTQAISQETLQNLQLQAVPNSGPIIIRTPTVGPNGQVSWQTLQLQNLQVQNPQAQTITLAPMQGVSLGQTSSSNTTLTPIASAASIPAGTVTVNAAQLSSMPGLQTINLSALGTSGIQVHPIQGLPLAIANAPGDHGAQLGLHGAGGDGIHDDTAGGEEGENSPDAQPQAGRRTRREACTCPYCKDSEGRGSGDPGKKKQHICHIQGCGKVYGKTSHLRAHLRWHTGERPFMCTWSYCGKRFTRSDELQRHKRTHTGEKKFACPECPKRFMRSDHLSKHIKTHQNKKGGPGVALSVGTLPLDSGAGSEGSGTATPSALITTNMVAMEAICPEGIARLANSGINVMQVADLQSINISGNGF
Signal transducer and activator of transcription 3 (Homo sapiens), sequence (P40763 whole entry, looked up): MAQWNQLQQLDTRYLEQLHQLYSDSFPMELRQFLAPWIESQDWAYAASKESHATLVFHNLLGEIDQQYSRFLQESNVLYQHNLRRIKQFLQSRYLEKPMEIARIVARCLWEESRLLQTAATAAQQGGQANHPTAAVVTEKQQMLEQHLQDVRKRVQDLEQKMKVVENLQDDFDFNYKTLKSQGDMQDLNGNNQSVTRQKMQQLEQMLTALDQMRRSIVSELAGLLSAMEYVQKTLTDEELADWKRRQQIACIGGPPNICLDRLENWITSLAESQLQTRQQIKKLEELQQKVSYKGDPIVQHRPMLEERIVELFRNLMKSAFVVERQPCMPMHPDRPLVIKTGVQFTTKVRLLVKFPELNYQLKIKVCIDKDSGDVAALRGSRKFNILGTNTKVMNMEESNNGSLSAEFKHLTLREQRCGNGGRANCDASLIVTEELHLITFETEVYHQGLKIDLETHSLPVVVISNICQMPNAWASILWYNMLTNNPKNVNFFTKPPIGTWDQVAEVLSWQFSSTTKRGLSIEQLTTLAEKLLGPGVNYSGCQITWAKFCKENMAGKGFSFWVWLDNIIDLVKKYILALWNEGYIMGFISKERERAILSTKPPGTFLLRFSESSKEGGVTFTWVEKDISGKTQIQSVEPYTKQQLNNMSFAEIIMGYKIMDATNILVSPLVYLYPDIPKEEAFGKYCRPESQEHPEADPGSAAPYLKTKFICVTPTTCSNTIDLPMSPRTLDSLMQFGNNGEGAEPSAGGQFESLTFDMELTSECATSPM
Glucocorticoid receptor (Homo sapiens), sequence (P04150 whole entry, looked up, the tested form may be a part): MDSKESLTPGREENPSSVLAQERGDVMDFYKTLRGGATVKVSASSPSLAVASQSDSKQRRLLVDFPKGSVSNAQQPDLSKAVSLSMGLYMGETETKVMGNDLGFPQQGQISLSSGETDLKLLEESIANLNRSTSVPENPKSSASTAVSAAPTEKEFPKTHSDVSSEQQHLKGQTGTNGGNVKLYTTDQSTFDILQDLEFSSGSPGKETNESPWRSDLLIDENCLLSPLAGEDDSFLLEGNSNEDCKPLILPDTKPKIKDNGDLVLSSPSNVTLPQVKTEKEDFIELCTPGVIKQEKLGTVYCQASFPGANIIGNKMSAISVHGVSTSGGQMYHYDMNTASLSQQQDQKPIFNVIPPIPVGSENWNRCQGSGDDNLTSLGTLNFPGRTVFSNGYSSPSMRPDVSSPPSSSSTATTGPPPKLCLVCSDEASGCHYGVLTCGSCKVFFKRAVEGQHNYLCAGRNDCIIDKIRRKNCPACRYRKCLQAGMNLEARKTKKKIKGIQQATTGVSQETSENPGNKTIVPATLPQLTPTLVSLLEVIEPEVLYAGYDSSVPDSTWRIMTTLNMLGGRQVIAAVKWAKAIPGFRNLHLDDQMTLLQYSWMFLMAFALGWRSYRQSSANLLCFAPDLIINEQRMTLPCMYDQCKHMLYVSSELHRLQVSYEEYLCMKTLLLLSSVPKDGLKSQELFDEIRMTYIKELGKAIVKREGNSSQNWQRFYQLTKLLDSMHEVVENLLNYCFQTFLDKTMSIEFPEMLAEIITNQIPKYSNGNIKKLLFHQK
X-box-binding protein 1 (Homo sapiens), sequence (P17861 whole entry, looked up): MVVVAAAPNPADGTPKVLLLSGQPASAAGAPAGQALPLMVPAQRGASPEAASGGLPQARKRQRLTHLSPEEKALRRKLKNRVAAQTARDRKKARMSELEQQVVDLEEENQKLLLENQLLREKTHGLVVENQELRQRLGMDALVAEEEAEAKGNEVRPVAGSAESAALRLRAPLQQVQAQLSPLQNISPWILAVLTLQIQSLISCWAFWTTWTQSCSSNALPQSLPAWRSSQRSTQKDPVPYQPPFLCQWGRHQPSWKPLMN
Estrogen receptor (Homo sapiens), sequence (P03372 whole entry, looked up, the tested form may be a part): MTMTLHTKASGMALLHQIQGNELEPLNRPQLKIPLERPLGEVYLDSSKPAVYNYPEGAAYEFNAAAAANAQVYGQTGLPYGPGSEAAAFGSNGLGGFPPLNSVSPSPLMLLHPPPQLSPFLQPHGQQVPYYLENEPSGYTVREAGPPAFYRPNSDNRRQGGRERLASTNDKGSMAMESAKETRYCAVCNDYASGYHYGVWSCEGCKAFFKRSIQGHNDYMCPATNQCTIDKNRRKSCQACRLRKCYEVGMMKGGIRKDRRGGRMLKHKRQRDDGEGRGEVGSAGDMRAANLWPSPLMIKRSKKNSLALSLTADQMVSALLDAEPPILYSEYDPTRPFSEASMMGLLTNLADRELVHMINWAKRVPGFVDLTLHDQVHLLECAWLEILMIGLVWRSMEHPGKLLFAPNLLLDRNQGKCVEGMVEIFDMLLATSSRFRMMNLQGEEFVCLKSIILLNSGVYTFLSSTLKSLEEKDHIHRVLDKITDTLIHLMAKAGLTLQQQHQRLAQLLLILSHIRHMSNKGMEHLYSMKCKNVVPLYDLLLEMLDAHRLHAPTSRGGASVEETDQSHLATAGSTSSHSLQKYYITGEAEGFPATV
Nuclear receptor subfamily 1 group I member 3 (Homo sapiens), sequence (Q14994 whole entry, looked up, the tested form may be a part): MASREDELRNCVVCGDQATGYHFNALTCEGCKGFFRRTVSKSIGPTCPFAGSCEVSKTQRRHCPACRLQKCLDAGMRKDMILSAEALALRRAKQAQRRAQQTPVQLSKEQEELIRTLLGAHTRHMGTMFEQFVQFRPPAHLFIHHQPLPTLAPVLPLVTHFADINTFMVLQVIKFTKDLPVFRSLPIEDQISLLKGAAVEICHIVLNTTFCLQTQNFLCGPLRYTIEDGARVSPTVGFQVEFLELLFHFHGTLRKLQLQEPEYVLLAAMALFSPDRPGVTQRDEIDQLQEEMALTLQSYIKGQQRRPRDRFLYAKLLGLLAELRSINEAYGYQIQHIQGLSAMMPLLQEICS
Estrogen-related receptor gamma (Homo sapiens), sequence (P62508 whole entry, looked up, the tested form may be a part): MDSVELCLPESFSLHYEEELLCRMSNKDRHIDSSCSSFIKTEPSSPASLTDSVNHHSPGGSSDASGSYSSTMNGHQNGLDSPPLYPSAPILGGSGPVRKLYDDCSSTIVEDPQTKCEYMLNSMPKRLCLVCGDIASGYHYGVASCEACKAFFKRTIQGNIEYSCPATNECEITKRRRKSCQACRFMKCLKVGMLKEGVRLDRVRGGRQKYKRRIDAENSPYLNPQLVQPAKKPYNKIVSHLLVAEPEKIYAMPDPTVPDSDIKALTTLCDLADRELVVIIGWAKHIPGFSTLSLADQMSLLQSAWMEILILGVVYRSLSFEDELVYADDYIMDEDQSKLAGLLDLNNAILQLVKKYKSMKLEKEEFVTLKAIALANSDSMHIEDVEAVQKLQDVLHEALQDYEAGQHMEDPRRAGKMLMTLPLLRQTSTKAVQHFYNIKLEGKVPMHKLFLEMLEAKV

As to `CC(O)COc1ccccc1` (stereo not given), the half-maximal activity concentration (AC50) in test [1] is 59.5 µM (active). Besides, the compound was called inactive in [1], in test [2], in test [3], in test [4], in test [5] and in test [6]. Also, the compound was classed as inactive in [7], in test [8], in test [9], in test [10], in test [11] and in [12]. In addition, the compound was classed as inactive in [13], in test [14] and in test [15].
In the case of `NNc1nc(-c2ccc([N+](=O)[O-])cc2)cs1`, the call in test [1], in [2], in test [3], in [4], in [5] and in [6] was inactive. Moreover, the call in test [7], in test [8], in [9], in [10], in test [11] and in test [12] was inactive. Moreover, the result in [16], in test [17], in test [13], in test [14] and in test [18] was inactive.
As to `CCOC(C)=O`, the outcome in test [1], in test [2], in [3], in test [4], in test [5] and in test [6] was inactive. Further, the compound was called inactive in test [7], in [8], in test [9], in test [10], in [11] and in test [12]. The outcome in test [16], in test [17], in [13], in [14], in test [19] and in [15] was inactive.
For the compound `O=C1NS(=O)(=O)c2ccccc21`, in test [1], the AC50 is 55.9 µM (active). Moreover, the result in test [1], in [3], in [4], in test [5], in [6] and in [7] was inactive. Also, the compound was called inactive in test [8], in test [9], in [10], in [11], in [13] and in test [14]. Moreover, in test [19], the call was inactive.
